Screening results: PubChem BioAssay, National Center for Advancing Translational Sciences (NCATS)
D3 ag – qHTS of D3 Dopamine Receptor Agonist: qHTS; 410,000 compounds, 0.58% hits; max activation, %; D3R DiscoveRx beta-arrestin cells, luminescence, 90 min; in the data active = max activation above about 30%; note: 0% is about no effect
Target sequence (P35462 whole entry, looked up): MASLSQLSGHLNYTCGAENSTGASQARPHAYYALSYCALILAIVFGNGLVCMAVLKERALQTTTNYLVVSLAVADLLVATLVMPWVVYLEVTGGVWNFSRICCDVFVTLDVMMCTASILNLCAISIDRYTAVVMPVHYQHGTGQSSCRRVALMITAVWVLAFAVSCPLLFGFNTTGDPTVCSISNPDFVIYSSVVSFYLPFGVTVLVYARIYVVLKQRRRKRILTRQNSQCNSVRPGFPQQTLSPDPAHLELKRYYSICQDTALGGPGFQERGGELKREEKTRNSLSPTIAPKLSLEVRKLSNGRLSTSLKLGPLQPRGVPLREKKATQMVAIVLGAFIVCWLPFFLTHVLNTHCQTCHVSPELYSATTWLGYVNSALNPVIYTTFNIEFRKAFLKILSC
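Agonist mode: compounds and dopamine controls were applied to plated cells for 90 min at 37 degrees C after an overnight attachment at 1500 cells/well. Luminescent read-out followed 30 - 60 minutes at room temperature with DiscoveRx detection reagent.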
B2AR arrestin – qHTS assay of beta-arrestin-biased ligands of beta2-adrenergic receptor. Beta-2 adrenergic receptor (Homo sapiens), P07550. beta-arrestin recruitment to beta2AR, cell-based reporter. Potency, µM (doses to about 46.1 µM), without a hit: at the top dose activation, usual class: activators. 330,000 compounds, 0.02% hits. AID 492947, 2010; active = well fitted activation curve with a large enough effect; inconclusive = small, poorly fitted or top-dose-only effect;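 note: potency is the fitted concentration of half-maximal effect; 0% = DMSO controls and full agonism = EC100 isoproterenol or metaproterenol; nearly all actives have a fitted effect of over 65% in size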
Giardia killer – Small Molecules that selectively kill Giardia lamblia: qHTS. Giardia lamblia trophozoite viability. activity change, % at 7.66 µM, hits read low. 340,000 compounds, 0.15% hits. AID 540267, 2011; in the data active = activity change below about -80%; inconclusive = between about -30% and that limit;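 note: parasites exposed to compound for two days anaerobically before the ATP read; % is set by controls: 0 for no effect and ±100 for the full control effect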
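Luminescent ATP signal served as the viability read-out, measured 15-30 min after adding ATP detection reagent to trophozoites that had been incubated with compounds for 48 hrs at 37 deg C anaerobically at 100 cells/well.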
DRD3 antagonist – qHTS of D3 Dopamine Receptor Antagonist: qHTS; 360,000 compounds, 2.5% hits; D3R cells, DiscoveRx beta-arrestin luminescence, antagonist mode; active compounds read low; max response, negative = inhibition, %; D(3) dopamine receptor (Homo sapiens), P35462; in the data active = max response below about -50%; inconclusive = no clear call, values can overlap the other calls; note: % is set by controls: 0 for no effect and ±100 for the full control effect
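Cells expressing the human receptor were seeded at 1500 cells/well, incubated overnight at 37 degrees C in 5% CO2, then exposed to library compounds with dopamine controls for 90 minutes at 37 degrees C before luminescent detection.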
* = called active by the depositor; ? = inconclusive; . = no result shown. This is a sample that favours compounds with a hit; in the whole collection about 2.8% have one here.

SMILES	D3 ag	B2AR arrestin	Giardia killer	DRD3 antagonist
Cc1cccc(CS(=O)(=O)c2ncc(Cl)c(C(=O)Nc3nnc(C(C)C)s3)n2)c1	-20.5	-0.6%	-3.6	-61.6*
OC(COc1cccc2ccccc12)CN1CCN(c2ccc(Cl)cc2)CC1 (stereo not drawn)	-7.0	-0.1%	?	-4.2
COc1ccc(C)cc1NC(=O)CCN1CCN(c2ccccc2F)CC1	34.2*	-3.1%	-2.3	?
N#Cc1cccc(OCCCN2CCC(C(O)(c3ccccc3)c3ccccc3)CC2)c1	-11.0	.	.	-86.1*
O=C(c1ccco1)N1CCN(Cc2cccc3ccccc23)CC1	32.1*	0.0%	4.8	-13.6
COC(=O)c1cc(O)c(O)c(O)c1	34.5*	-0.3%	-6.8	-1.4
Cc1ccc(-c2nnc(NC(=O)c3ccc([N+](=O)[O-])o3)o2)c(C)c1	-12.5	-0.4%	-81.2*	-12.4
Clc1cccc(Cl)c1OCCCCN1CCCCC1	-11.4	-0.5%	12.9	11.3
CC1CCN(CCCNC(=O)c2cc3c(=O)n(C)c4ccccc4c3n2C)CC1	-16.4	0.3%	4.5	-83.4*
COc1cc(/C=N/n2nnnc2N)ccc1OCC(N)=O	-3.5	1.0%	-1.9	0.0
Cc1cccc(N2CCN(C(=O)c3cn(C4CCCCC4)c(=O)c4c3c3ccccc3n4C)CC2)c1C	2.7	.	.	.
CCOCCCNc1nc(=S)[nH]c2cc(OC)c(OC)cc12	0.8	0.0%	26.5	-26.9
Nn1cnnc1N/N=C/c1cc(Br)cc(Br)c1O	-9.2	-0.3%	4.2	-90.0*
COc1cc(NC(=O)CN2c3ccccc3S(=O)(=O)c3ccccc32)cc(OC)c1	-6.4	.	.	.
CCC(C)Sc1ccc(-c2nc3cnccn3c2NC2CCCCC2)cc1 (stereo not drawn)	26.2	-1.0%	-7.9	73.9
CCc1nc2c(OCCOC)cccn2c1N(C)C(=O)c1ccc(C)cc1	-2.3	.	.	-18.0
COc1ccc(/C=C/C(=O)NCC(=O)N/N=C/c2cc(Br)ccc2OC)cc1	-39.7	0.0%	1.0	-57.8*
Cc1noc(NS(=O)(=O)c2ccc(NC(=O)Nc3ccc(Cl)c(Cl)c3)cc2)c1C	4.9	-0.7%	15.0	-77.1*
O=C(CCN1CCc2ccccc2C1)Nc1ccccc1F	0.1	0.0%	13.1	-77.9*
Cc1cc(C)cc(Nc2cc(C(=O)NCc3ccccc3)c3ccccc3n2)c1	11.1	.	.	.
CCOC(=O)c1c(C)[nH]c(C)c1S(=O)(=O)N1CCCC(C(=O)N2CCN(c3cccc(Cl)c3)CC2)C1 (stereo not drawn)	1.5	.	.	.
Cc1ccc(C(=O)NNc2cc(N3CCCC3)nc(N3CCCC3)n2)cc1	-9.2	0.4%	23.6	-52.3*
C/C(=N\Nc1nc2ccccc2s1)c1ccc(Br)s1	3.8	-0.9%	4.6	17.9
Cc1ccc(OCc2ccc(-c3nc(C#N)c(NCc4ccccc4Cl)o3)o2)cc1	-0.6	.	.	.
COc1ccc(NC(=O)CCN2CCOCC2)c(OC)c1	-0.2	-0.5%	6.9	3.3
SMILES	D3 ag	B2AR arrestin	Giardia killer	DRD3 antagonist
Cn1c(=O)[nH]c(=O)c2c1nc1n2CCN1c1ccccc1	44.6*	.	.	.
Cc1cccn2c(=O)c(/C=C(\C#N)c3nc4ccccc4n3C)c(Oc3ccc(Br)cc3)nc12	2.8	.	.	.
O=C(c1cccc(S(=O)(=O)Nc2ccccc2Cl)c1)N1CCC1	-3.8	0.1%	-27.0	-58.7*
CCN(CC)C(=O)[C@H]1C[C@H](CC(=O)NCC23CC4CC(CC(C4)C2)C3)C(=O)N2CCc3c([nH]c4ccc(Cl)cc34)[C@]12C	-21.4	-0.3%	1.7	0.0
NC(=S)NS(=O)(=O)c1ccc(N)cc1	2.5	.	.	.
CC(C)(CO)Nc1nc(Cl)nc(NC2CCCCC2)n1	34.2*	-1.1%	-29.1	-20.9
CCCCCCCCNS(=O)(=O)CCNCc1ccccc1OC	-14.2	.	17.9	-51.3*
Cc1cc(C)cc(NC(=S)N(CCCN2CCN(C)CC2)Cc2cccs2)c1	-9.2	0.1%	3.5	5.4
COc1ccc(C(C)(C)C)cc1S(=O)(=O)N1CCC(C(N)=O)CC1	-8.4	-0.5%	3.7	-52.4*
COCC1CCCN(Cc2cn(-c3ccccc3F)nc2-c2cc(C)sc2C)C1 (stereo not drawn)	-17.0	-0.7%	10.5	-70.8*
CCOc1cc(NC(=O)c2ccccn2)c(OCC)cc1NC(=O)c1ccc(C)cc1	-0.7	-0.3%	23.1	37.4
CCOc1cccc2cc(-c3nc4sc5c(c4c(=O)[nH]3)CCC(C)C5)c(=O)oc12 (stereo not drawn)	-20.0	.	.	.
CN(C)c1ccc(NC(=O)CN2CCC(O)(c3ccccc3)CC2)cc1	-17.4	-0.3%	-8.9	-79.0*
CC1CCN(CCCCOc2ccc(Br)cc2)CC1	-17.5	-0.3%	-29.3	-51.8*
FC(F)(F)c1cccc(CN2CCC(c3cc(-c4cccs4)n[nH]3)CC2)c1	-22.2	-0.2%	7.2	-80.5*
CCOC(=O)c1cc(C#N)c(N2CCCC2)nc1-c1ccccc1	5.0	-0.1%	16.5	0.0
Cc1[nH]c2c(C)cccc2c1CCNC(=O)c1ccc2c(c1[N+](=O)[O-])C(=O)c1ccccc1C2=O	0.4	-0.3%	7.1	-56.2*
Brc1cccc(OCCN2CCCCC2)c1	-36.3	-0.5%	-2.4	-92.4*
Oc1ccc(CNc2cccc(C(F)(F)F)c2)c2cccnc12	.	0.8%	.	.
CCOC(=O)c1c(C)[nH]c(C(=O)OCc2csc(CC(=O)Nc3ccccc3C)n2)c1C	35.6*	0.3%	8.8	8.0
Cc1cnc([N+](=O)[O-])n1CCOC(=O)NC(=O)c1ccc(F)cc1	1.3	0.2%	?	16.1
COc1ccc(/C=C/CN2CCCC(CCC(=O)NCc3ccc(F)c(F)c3)C2)cc1 (stereo not drawn)	-32.2	-1.1%	15.4	-55.4*
COC(=O)[C@H](C)[C@H](CC(C)C)NC(=O)[C@H](C)[C@H](CC(C)C)NC(=O)c1ccccn1	.	.	-14.2	.
CCC(Sc1nc2ncccc2[nH]1)C(=O)Nc1ccccc1F (stereo not drawn)	-18.5	.	.	.
O=C(CCN1C(=O)/C(=C/c2cccs2)SC1=S)N1CCCCC1	33.6*	-0.3%	7.0	11.2
CNCC[C@@H](Oc1ccccc1C)c1ccccc1	-57.5	.	-16.4	-57.4*
c1ccc(NC2=NCCN2CCC2CCCCC2)cc1	-91.1	-0.7%	17.3	-63.0*
COc1ccc(/C=N/NC(=O)CC(=O)N/N=C/c2ccc(OC)cc2)cc1	-1.6	-0.1%	2.9	-4.0
